# Experimental data as given in publication PMC7862700, “An all-to-all approach to the identification of sequence-specific readers for epigenetic DNA modifications on cytosine”.
# Columns and labels:
# Assay in all cases: DAPPL (digital affinity profiling via proximity ligation, sequencing); 10 mM Tris-HCl pH 7.5, 50 mM NaCl, 1 mM DTT, 4% glycerol, room temperature, 30 min; GST-TFs on glutathione beads, 16-mer random dsDNA library, 0.1% formaldehyde crosslink after washing; high values mean tight binding
# [1] = biological target: T1, FLI1 (Homo sapiens, UniProt Q01543 1-452); details: protein: recombinant; tags: N-terminal GST; dsDNA, one strand shown
# T1 sequence: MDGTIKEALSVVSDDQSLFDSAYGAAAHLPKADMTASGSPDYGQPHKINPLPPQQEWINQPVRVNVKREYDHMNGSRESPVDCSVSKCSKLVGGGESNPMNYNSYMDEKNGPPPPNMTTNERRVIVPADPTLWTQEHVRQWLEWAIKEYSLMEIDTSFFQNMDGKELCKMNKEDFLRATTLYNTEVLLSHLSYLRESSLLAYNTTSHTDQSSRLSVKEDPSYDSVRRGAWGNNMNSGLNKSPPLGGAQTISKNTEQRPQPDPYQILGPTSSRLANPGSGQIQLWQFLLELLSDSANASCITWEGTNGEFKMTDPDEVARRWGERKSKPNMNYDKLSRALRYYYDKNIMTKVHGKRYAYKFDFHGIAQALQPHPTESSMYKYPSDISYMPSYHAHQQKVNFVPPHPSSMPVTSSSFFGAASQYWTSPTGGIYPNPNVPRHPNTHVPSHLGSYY
# Procedure, shortened: (§1)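 The binding signal reported is, for every hexamer, its read frequency for a factor over its read frequency for the tag-only sample. Reads came from pools of yeast-expressed, GST-fused human transcription factors on glutathione beads, barcoded with DNA and mixed with that sample, which were incubated with 200 nmole of a random double-stranded 16-mer DNA library in Tris/NaCl/DTT/glycerol buffer at room temperature for 30 min. After washing, the pools were crosslinked with 0.1% formaldehyde, proximity-ligated with BsaI/T4 ligase for 1 h at 37 °C, PCR-amplified and sequenced on an Illumina NextSeq500.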
# [2] = biological target: T2, ELK1 (Homo sapiens, UniProt P19419 1-428); details: protein: recombinant; tags: N-terminal GST; dsDNA, one strand shown
# T2 sequence: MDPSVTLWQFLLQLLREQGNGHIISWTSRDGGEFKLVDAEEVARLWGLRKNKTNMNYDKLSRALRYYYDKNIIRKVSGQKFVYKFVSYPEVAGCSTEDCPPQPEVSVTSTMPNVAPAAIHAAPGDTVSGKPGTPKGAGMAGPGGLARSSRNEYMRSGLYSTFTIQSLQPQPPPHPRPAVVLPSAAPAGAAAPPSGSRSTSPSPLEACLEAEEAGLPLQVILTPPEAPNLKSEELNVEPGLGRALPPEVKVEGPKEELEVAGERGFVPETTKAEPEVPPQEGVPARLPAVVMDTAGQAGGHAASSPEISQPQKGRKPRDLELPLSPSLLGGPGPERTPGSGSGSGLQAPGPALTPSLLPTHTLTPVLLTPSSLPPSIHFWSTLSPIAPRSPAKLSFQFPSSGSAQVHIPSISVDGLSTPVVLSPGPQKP
# Procedure, shortened: as §1
# [3] = biological target: T3, GABPA (Homo sapiens, UniProt Q06546 1-454); details: protein: recombinant; tags: N-terminal GST; dsDNA, one strand shown
# T3 sequence: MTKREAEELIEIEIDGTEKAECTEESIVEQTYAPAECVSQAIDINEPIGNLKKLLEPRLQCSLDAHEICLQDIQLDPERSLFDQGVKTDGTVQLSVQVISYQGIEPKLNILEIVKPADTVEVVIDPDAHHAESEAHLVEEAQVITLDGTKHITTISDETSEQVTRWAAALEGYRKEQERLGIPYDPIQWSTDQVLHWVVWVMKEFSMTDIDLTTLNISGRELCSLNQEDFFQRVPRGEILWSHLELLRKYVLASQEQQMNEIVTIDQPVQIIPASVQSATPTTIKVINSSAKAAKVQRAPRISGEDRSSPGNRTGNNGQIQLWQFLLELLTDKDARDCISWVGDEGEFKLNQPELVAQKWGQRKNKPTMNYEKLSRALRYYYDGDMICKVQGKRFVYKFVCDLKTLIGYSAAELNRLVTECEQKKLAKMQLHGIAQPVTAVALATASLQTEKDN
# Procedure, shortened: as §1
# [4] = biological target: T4, ERG (Homo sapiens, UniProt P11308 1-479); details: protein: recombinant; tags: N-terminal GST; dsDNA, one strand shown
# T4 sequence: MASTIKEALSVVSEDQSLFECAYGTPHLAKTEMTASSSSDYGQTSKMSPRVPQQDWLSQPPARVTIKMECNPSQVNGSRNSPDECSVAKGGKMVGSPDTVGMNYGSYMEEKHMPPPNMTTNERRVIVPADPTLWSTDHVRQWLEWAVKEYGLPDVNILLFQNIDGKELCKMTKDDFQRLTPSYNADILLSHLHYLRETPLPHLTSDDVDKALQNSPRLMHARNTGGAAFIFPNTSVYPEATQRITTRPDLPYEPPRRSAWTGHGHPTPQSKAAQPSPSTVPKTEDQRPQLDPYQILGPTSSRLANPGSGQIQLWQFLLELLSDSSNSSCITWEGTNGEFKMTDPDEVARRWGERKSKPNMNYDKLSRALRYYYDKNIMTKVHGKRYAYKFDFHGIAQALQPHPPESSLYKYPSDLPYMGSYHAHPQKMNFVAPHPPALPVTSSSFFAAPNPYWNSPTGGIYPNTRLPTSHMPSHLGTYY
# Procedure, shortened: as §1
# [5] = biological target: ELF1 (Homo sapiens, UniProt P32519 1-619); details: protein: recombinant; tags: N-terminal GST; dsDNA, one strand shown
# ELF1, sequence (P32519 whole entry): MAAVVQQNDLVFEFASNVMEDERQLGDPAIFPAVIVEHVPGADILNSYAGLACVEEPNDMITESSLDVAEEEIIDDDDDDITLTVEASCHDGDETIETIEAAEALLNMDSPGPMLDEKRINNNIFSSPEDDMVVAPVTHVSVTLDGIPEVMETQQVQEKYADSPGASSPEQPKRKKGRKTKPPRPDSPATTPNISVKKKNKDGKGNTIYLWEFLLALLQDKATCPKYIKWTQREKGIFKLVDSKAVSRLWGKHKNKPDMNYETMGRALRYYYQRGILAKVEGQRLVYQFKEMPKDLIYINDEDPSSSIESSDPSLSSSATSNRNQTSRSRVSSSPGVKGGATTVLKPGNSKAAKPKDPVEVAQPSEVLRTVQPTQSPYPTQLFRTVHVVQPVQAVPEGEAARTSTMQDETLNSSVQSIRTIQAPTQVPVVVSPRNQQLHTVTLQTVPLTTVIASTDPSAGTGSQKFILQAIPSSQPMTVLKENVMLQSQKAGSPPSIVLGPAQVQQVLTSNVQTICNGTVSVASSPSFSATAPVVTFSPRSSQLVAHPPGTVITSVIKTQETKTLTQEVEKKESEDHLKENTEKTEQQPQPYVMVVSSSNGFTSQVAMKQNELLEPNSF
# Procedure, shortened: as §1
# [6] = biological target: T5, EHF (Homo sapiens, UniProt Q9NZC4 1-300); details: protein: recombinant; tags: N-terminal GST; dsDNA, one strand shown
# T5 sequence: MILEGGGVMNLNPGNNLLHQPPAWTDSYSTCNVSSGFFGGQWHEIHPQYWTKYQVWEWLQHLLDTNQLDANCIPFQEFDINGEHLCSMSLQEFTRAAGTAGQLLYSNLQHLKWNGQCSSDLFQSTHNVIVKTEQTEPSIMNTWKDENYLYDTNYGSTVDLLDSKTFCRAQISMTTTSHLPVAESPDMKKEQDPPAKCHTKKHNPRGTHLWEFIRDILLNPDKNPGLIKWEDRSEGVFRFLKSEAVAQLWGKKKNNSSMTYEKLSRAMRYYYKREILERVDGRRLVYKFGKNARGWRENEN
# Procedure, shortened: as §1
# [7] = biological target: SPIB (Homo sapiens, UniProt Q01892 1-262); details: protein: recombinant; tags: N-terminal GST; dsDNA, one strand shown
# SPIB, sequence (Q01892 whole entry): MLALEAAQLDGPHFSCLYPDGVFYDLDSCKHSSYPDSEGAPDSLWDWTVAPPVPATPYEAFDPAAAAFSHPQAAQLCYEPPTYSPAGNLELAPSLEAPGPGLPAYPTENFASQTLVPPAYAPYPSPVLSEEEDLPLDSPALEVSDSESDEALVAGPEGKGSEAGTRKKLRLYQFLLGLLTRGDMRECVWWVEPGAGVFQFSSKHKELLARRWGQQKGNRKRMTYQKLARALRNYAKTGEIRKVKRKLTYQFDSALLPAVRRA
# Procedure, shortened: as §1
# [8] = biological target: T6, ELK3 (Homo sapiens, UniProt P41970 1-407); details: protein: recombinant; tags: N-terminal GST; dsDNA, one strand shown
# T6 sequence: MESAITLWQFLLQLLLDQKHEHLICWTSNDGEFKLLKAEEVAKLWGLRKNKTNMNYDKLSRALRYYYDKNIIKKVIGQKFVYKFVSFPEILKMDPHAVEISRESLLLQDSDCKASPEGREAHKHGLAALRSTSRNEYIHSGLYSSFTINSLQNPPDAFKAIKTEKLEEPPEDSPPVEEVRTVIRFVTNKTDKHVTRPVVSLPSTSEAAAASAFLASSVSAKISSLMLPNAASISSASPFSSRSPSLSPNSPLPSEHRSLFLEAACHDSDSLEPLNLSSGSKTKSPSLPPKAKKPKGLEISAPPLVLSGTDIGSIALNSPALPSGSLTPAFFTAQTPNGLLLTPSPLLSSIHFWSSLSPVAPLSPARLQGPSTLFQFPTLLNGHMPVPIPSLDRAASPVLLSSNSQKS
# Procedure, shortened: as §1
# [9] = biological target: T7, FEV (Homo sapiens, UniProt Q99581 1-238); details: protein: recombinant; tags: N-terminal GST; dsDNA, one strand shown
# T7 sequence: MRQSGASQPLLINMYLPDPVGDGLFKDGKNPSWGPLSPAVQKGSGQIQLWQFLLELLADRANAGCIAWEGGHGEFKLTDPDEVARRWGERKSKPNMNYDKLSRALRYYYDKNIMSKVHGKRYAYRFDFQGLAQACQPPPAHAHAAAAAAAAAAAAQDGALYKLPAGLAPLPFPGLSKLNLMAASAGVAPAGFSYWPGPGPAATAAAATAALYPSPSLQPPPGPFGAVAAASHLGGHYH
# Procedure, shortened: as §1
# [10] = biological target: ETV5 (Homo sapiens, UniProt P41161 1-510); details: protein: recombinant; tags: N-terminal GST; dsDNA, one strand shown
# ETV5, sequence (P41161 whole entry): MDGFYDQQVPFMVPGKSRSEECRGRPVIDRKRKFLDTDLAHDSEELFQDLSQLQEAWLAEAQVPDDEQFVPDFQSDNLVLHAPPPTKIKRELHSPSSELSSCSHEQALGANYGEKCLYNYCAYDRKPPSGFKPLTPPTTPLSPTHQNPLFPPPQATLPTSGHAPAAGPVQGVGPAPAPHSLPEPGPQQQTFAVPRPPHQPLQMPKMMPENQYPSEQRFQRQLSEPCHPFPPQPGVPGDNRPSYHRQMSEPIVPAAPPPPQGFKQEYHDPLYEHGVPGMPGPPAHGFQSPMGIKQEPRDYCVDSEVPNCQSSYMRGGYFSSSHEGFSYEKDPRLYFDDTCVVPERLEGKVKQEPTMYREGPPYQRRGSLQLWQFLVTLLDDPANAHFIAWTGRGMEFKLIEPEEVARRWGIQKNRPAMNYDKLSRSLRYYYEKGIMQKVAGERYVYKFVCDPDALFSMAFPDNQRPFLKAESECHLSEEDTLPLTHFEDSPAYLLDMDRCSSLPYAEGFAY
# Procedure, shortened: as §1
# [11] = biological target: HSF1 (Homo sapiens, UniProt Q00613 1-529); details: protein: recombinant; tags: N-terminal GST; chain copies: 3; dsDNA, one strand shown
# HSF1, sequence (Q00613 whole entry): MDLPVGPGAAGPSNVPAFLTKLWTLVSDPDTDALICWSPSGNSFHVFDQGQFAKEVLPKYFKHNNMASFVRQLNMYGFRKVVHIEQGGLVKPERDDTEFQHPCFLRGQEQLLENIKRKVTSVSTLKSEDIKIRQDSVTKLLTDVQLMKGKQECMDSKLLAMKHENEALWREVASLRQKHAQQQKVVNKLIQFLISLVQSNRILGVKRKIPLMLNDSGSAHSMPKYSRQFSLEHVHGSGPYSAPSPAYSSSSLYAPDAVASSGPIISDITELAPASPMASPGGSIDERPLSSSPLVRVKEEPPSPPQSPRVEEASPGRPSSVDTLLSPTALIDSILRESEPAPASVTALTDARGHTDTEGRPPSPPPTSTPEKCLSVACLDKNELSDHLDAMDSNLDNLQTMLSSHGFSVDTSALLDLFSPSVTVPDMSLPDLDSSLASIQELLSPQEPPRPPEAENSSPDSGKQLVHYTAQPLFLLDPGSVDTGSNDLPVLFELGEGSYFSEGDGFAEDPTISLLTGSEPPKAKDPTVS
# Procedure, shortened: as §1
# [12] = biological target: ELF4 (Homo sapiens, UniProt Q99607 1-663); details: protein: recombinant; tags: N-terminal GST; dsDNA, one strand shown
# ELF4, sequence (Q99607 whole entry): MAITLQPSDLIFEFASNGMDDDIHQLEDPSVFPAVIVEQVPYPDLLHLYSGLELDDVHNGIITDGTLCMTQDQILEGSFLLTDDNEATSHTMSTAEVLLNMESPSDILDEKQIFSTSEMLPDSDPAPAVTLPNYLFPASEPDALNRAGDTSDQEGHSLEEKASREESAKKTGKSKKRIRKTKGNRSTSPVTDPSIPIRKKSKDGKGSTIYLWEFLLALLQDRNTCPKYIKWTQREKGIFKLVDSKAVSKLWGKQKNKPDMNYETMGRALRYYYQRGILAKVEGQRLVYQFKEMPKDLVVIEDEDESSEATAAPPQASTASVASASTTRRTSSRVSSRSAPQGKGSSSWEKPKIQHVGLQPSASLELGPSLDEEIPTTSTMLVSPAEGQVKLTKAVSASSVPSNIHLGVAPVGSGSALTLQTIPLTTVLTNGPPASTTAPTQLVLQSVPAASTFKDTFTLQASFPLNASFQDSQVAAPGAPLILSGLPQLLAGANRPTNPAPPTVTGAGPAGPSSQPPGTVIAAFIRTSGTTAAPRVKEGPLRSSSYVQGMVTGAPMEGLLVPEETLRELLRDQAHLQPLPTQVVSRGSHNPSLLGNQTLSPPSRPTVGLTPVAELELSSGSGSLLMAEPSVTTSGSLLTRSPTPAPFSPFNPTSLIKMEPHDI
# Procedure, shortened: as §1
# [13] = biological target: T8, ELK4 (Homo sapiens, UniProt P28324-2 1-405); details: protein: recombinant; tags: N-terminal GST; dsDNA, one strand shown
# T8 sequence: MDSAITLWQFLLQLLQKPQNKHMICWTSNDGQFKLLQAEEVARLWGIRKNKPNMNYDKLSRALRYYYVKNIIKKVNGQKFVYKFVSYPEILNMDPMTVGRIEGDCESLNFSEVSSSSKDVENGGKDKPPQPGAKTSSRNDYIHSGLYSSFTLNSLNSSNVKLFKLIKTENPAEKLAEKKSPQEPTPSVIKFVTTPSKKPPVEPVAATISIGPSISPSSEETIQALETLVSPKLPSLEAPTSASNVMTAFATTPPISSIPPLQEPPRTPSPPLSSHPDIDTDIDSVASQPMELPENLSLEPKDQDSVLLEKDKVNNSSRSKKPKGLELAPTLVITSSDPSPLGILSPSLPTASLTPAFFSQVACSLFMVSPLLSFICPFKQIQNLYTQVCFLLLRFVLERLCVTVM
# Procedure, shortened: as §1
# [14] = biological target: T9, ETV2 (Homo sapiens, UniProt O00321 1-342); details: protein: recombinant; tags: N-terminal GST; dsDNA, one strand shown
# T9 sequence: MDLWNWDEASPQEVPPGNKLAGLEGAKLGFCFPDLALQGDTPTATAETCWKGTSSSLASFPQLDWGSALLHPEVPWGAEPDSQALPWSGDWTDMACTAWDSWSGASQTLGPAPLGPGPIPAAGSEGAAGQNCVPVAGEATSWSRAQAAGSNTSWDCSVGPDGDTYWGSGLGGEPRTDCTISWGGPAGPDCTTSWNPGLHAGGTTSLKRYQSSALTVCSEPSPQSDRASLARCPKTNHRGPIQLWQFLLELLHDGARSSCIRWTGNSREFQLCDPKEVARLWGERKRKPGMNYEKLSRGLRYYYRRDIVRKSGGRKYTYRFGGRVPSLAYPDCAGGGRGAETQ
# Procedure, shortened: as §1
# [15] = biological target: CRX (Homo sapiens, UniProt O43186 1-299); details: protein: recombinant; tags: N-terminal GST; dsDNA, one strand shown
# CRX, sequence (O43186 whole entry): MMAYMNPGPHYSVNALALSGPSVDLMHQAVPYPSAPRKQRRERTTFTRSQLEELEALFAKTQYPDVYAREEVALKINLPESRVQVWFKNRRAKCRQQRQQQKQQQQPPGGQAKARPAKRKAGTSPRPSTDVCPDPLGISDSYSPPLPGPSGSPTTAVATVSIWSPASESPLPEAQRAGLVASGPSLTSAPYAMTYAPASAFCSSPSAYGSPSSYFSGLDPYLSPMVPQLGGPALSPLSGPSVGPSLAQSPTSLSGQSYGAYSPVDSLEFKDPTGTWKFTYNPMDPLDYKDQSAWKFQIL
# Procedure, shortened: as §1
# [16] = biological target: ETV1 (Homo sapiens, UniProt P50549 1-477); details: protein: recombinant; tags: N-terminal GST; dsDNA, one strand shown
# ETV1, sequence (P50549 whole entry): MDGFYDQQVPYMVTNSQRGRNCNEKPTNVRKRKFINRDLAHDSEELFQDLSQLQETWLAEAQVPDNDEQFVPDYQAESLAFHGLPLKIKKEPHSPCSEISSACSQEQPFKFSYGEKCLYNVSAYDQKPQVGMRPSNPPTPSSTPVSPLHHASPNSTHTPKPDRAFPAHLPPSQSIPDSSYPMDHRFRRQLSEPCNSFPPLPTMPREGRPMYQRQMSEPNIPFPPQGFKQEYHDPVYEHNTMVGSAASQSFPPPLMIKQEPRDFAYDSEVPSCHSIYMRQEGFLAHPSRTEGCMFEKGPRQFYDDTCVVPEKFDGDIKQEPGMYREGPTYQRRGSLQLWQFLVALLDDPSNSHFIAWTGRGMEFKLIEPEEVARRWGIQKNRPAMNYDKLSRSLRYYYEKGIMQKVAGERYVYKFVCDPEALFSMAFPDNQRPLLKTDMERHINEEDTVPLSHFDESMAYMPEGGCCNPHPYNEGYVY
# Procedure, shortened: as §1
sequence,measurement,setting,value
TCAAGG,binding signal,[1],"1.05 fold enrichment (6-mer frequency, TF over GST control)"
same,binding signal,[2],"1.05 fold enrichment (6-mer frequency, TF over GST control)"
same,binding signal,[3],"1.05 fold enrichment (6-mer frequency, TF over GST control)"
same,binding signal,[4],"1.1 fold enrichment (6-mer frequency, TF over GST control)"
same,binding signal,[5],"1.07 fold enrichment (6-mer frequency, TF over GST control)"
same,binding signal,[6],"1.09 fold enrichment (6-mer frequency, TF over GST control)"
same,binding signal,[7],"1.04 fold enrichment (6-mer frequency, TF over GST control)"
same,binding signal,[8],"1.19 fold enrichment (6-mer frequency, TF over GST control)"
same,binding signal,[9],"1.08 fold enrichment (6-mer frequency, TF over GST control)"
same,binding signal,[10],"1.03 fold enrichment (6-mer frequency, TF over GST control)"
same,binding signal,[11],"1.04 fold enrichment (6-mer frequency, TF over GST control)"
same,binding signal,[12],"1.01 fold enrichment (6-mer frequency, TF over GST control)"
same,binding signal,[13],"1.07 fold enrichment (6-mer frequency, TF over GST control)"
same,binding signal,[14],"1.19 fold enrichment (6-mer frequency, TF over GST control)"
same,binding signal,[15],"1.09 fold enrichment (6-mer frequency, TF over GST control)"
same,binding signal,[16],"1.12 fold enrichment (6-mer frequency, TF over GST control)"
